# In all, about 2,000 compounds went through this assay and about 110 (5.5%) showed an effect of 50% or more. This excerpt belongs to a sample that is enriched for strong results.
# Target: Genome polyprotein (dengue virus type 2) (UniProt P29990)
# [1] = Thailand/16681/1984, Concentration 25.0 uM, Number of replicates 1.0
smiles,measurement,setting,value
CCc1nc(CNC(=O)[C@]2(c3ccc(F)cc3)CCCNC2)n[nH]1,inhibition,"Thailand/16681/1984, Concentration 49.5 uM, Number of replicates 2.0, Standard deviation 0.49799700461423274 %",-1.23%
same,inhibition,"Thailand/16681/1984, Concentration 99.01 uM, Number of replicates 2.0, Standard deviation 0.6482125452450617 %",-1.25%
same,inhibition,"Thailand/16681/1984, Concentration 198.0 uM, Number of replicates 2.0, Standard deviation 1.0139545093997464 %",-1.41%
O=Cc1ccc(N2CCC(C(=O)NCc3ccccc3Br)CC2)cc1,inhibition,[1],12.3%
O=Cc1ccc(N2CCC(C(=O)NCc3ccc4ccccc4n3)CC2)cc1,inhibition,[1],12.8%
Cc1nc(C2CCN(Cc3c[nH]c4ccccc34)CC2)sc1C(=O)O,inhibition,"Thailand/16681/1984, Concentration 49.5 uM, Number of replicates 2.0, Standard deviation 2.532196482700825 %",-7.37%
same,inhibition,"Thailand/16681/1984, Concentration 99.01 uM, Number of replicates 2.0, Standard deviation 0.1962596660766768 %",-5.26%
same,inhibition,"Thailand/16681/1984, Concentration 198.0 uM, Number of replicates 2.0, Standard deviation 1.7247831523377455 %",-1.52%
COC(=O)c1cncc(C(=O)Nc2ccncc2C)c1,inhibition,"Thailand/16681/1984, Concentration 49.5 uM, Number of replicates 2.0, Standard deviation 6.3209660189886 %",2.4%
same,inhibition,"Thailand/16681/1984, Concentration 99.01 uM, Number of replicates 2.0, Standard deviation 0.9582277355643998 %",-1.8%
same,inhibition,"Thailand/16681/1984, Concentration 198.0 uM, Number of replicates 2.0, Standard deviation 0.7051109593221626 %",-2.38%
Cc1cc(S(=O)(=O)NCCNC(=O)c2ccc(O)c(NC(=O)c3ccncc3F)c2C)c(C)s1,inhibition,"Thailand/16681/1984, Concentration 49.5 uM, Number of replicates 2.0, Standard deviation 0.0696651159595359 %",-1.95%
same,inhibition,"Thailand/16681/1984, Concentration 99.01 uM, Number of replicates 2.0, Standard deviation 0.12517951182523615 %",-1.5%
same,inhibition,"Thailand/16681/1984, Concentration 198.0 uM, Number of replicates 2.0, Standard deviation 0.5034395957498385 %",0.045%
COc1ccc(CN(C)C(=O)C2CCN(c3ccc(C=O)cc3)CC2)c(OC)c1,inhibition,[1],14%
NC(=O)c1c(NC(=O)C2CCN(c3ccc(C=O)cc3)CC2)sc2c1CCCC2,inhibition,[1],38.6%
CCn1cc(S(=O)(=O)Nc2ccc(Cl)cc2C(=O)NC)cn1,inhibition,"Thailand/16681/1984, Concentration 49.5 uM, Number of replicates 2.0, Standard deviation 0.5029835247021022 %",-6.21%
C[C@@H](c1ccccc1)N(C(=O)C1CCN(c2ccc(C=O)cc2)CC1)[C@@H](C)c1ccccc1,inhibition,[1],15.2%
CC1(C)Cc2sc(NC(=O)Cc3ccc(S(N)(=O)=O)cc3)c(C#N)c2CN1CC1CCCCC1,inhibition,"Thailand/16681/1984, Concentration 49.5 uM, Number of replicates 2.0, Standard deviation 0.009484052439315419 %",8.25%
same,inhibition,"Thailand/16681/1984, Concentration 99.01 uM, Number of replicates 2.0, Standard deviation 0.7150155530159198 %",14.5%
same,inhibition,"Thailand/16681/1984, Concentration 198.0 uM, Number of replicates 2.0, Standard deviation 0.2762742778628508 %",23.9%
Cc1cc(CO)c2cccc(CC(=O)NCc3sccc3C)c2n1,inhibition,"Thailand/16681/1984, Concentration 49.95 uM, Number of replicates 2.0, Standard deviation 0.3413314788746907 %",44%
same,inhibition,"Thailand/16681/1984, Concentration 99.9 uM, Number of replicates 2.0, Standard deviation 0.321257440691134 %",63.7%
Cc1cc(CO)c2cccc(Cc3ccccc3C(=O)NCc3sccc3C)c2n1,inhibition,"Thailand/16681/1984, Concentration 49.95 uM, Number of replicates 2.0, Standard deviation 0.661878407993628 %",1.17%
same,inhibition,"Thailand/16681/1984, Concentration 99.9 uM, Number of replicates 2.0, Standard deviation 2.367239112425795 %",7.83%
Cc1cc(N)cc(CNC(=O)c2ccccc2Cc2cccc3c(CO)cc(C)nc23)c1,inhibition,"Thailand/16681/1984, Concentration 49.95 uM, Number of replicates 2.0, Standard deviation 1.0161746789387547 %",47.1%
same,inhibition,"Thailand/16681/1984, Concentration 99.9 uM, Number of replicates 2.0, Standard deviation 1.7549489162224476 %",74.7%
Cc1cc(CO)c2cccc(Cc3cccc(C(=O)NCc4sccc4C)c3)c2n1,inhibition,"Thailand/16681/1984, Concentration 49.95 uM, Number of replicates 2.0, Standard deviation 0.7466793423372446 %",1.25%
same,inhibition,"Thailand/16681/1984, Concentration 99.9 uM, Number of replicates 2.0, Standard deviation 0.16169689007422708 %",23.8%
Cc1cc(CO)c2cccc(Cc3ccccc3C(=O)NCc3ccc(S(N)(=O)=O)cc3)c2n1,inhibition,"Thailand/16681/1984, Concentration 49.95 uM, Number of replicates 2.0, Standard deviation 1.5695359944911405 %",4.94%
same,inhibition,"Thailand/16681/1984, Concentration 99.9 uM, Number of replicates 2.0, Standard deviation 2.135114838489864 %",9.8%
Cc1cc(CO)c2cccc(Cc3ccccc3C(=O)NCc3ccc(C(N)=O)cc3)c2n1,inhibition,"Thailand/16681/1984, Concentration 49.95 uM, Number of replicates 2.0, Standard deviation 0.2888981019288338 %",2.07%
same,inhibition,"Thailand/16681/1984, Concentration 99.9 uM, Number of replicates 2.0, Standard deviation 0.18972386998439544 %",5.84%
CC(C)NC(=O)CN1CCN(C(=O)C2CCN(c3ccc(C=O)cc3)CC2)CC1,inhibition,[1],11.2%
Cc1cn2nnc(C(=O)N3CCC[C@H](c4nc(=O)[nH][nH]4)C3)c2c(=O)[nH]1,inhibition,"Thailand/16681/1984, Concentration 49.5 uM, Number of replicates 2.0, Standard deviation 1.1306810071407891 %",-1.83%
same,inhibition,"Thailand/16681/1984, Concentration 99.01 uM, Number of replicates 2.0, Standard deviation 1.1436614778388714 %",-1.38%
same,inhibition,"Thailand/16681/1984, Concentration 198.0 uM, Number of replicates 2.0, Standard deviation 0.31245549284811885 %",-1.83%
Cc1cc(CO)c2cccc(Cc3cccc(C(=O)N[C@H]4C[C@@H](O)C4)c3)c2n1,inhibition,"Thailand/16681/1984, Concentration 49.95 uM, Number of replicates 2.0, Standard deviation 0.3715430142368757 %",6.97%
same,inhibition,"Thailand/16681/1984, Concentration 99.9 uM, Number of replicates 2.0, Standard deviation 0.8666943057865014 %",29.2%
Cc1cc(CO)c2cccc(C[C@H](NC(=O)c3cc(C(F)F)nn3C)C(=O)O)c2n1,inhibition,"Thailand/16681/1984, Concentration 49.95 uM, Number of replicates 2.0, Standard deviation 1.4383595761786832 %",1.98%
same,inhibition,"Thailand/16681/1984, Concentration 99.9 uM, Number of replicates 2.0, Standard deviation 0.48778570830386186 %",5.89%
Cc1nc(N)c2cccc(Cl)c2n1,inhibition,"Thailand/16681/1984, Concentration 49.95 uM, Number of replicates 2.0, Standard deviation 5.075529174302592 %",-8.29%
same,inhibition,"Thailand/16681/1984, Concentration 99.9 uM, Number of replicates 2.0, Standard deviation 2.1313934403537464 %",-8.87%
COc1ccccc1N1CCN(C(=O)C2CCN(c3ccc(C=O)cc3)CC2)CC1,inhibition,[1],12.1%
NCCC(=O)Nc1cccc2cccnc12,inhibition,"Thailand/16681/1984, Concentration 49.95 uM, Number of replicates 2.0, Standard deviation 1.674842930068702 %",-9.45%
same,inhibition,"Thailand/16681/1984, Concentration 99.9 uM, Number of replicates 2.0, Standard deviation 2.956474982493684 %",-7.49%
O=C(Nc1cccc2cccnc12)C1CCNCC1,inhibition,"Thailand/16681/1984, Concentration 49.95 uM, Number of replicates 2.0, Standard deviation 0.4211783883506398 %",-0.871%
same,inhibition,"Thailand/16681/1984, Concentration 99.9 uM, Number of replicates 2.0, Standard deviation 1.2273405052219766 %",51.5%
